# Compounds without any hit were thinned out: in the full panel of roughly 83,000, 20% have a hit.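 Single-concentration screen, 48 h exposure, 96-well plates. Endpoint: percent growth. Below 10 = active.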 Calls of active or inactive are those of the source.
# Test system: BT-549 breast
# Assay: NCI-60 one-dose screen, 48 h (100 = growth as untreated, 0 = no growth, -100 = all killed)
# Details: 10 µM unless noted
row,Structure (SMILES),growth
1,COc1cc(C2CC(c3ccc(C)cc3)=NN2C(C)=O)ccc1Oc1ccnc2cc(Cl)ccc12 (stereo unspecified),59.1% (inactive)
2,O=c1c(O)cccn1CCCNCCCN(CCCn1cccc(O)c1=O)CCCn1cccc(O)c1=O,113% (inactive)
3,CCCCCCCCSc1ncnc2c1ncn2CO,84.6% (inactive)
4,O=C1Cc2cc(CCN3CCN(CCOCCO)CC3)c(Cl)cc2N1Cc1ccc(-c2ccccc2-c2nn[nH]n2)cc1,87.3% (inactive)
5,COC(=O)c1ccc2c(c1)nc(-c1ccc(O)c(OC)c1)n2-c1cc(C(C)(C)C)[nH]n1,108% (inactive)
6,COc1cc(/C=C/c2nnc(-c3cc(-c4ccccc4)n[nH]3)o2)cc(OC)c1OC,112% (inactive)
7,CCOC(=O)c1c2c(c(C)n1Cc1ccc(OC)cc1)-c1nc(N)ncc1CC2,119% (inactive)
8,O=C(Nc1ccncc1)C(=O)c1cn(S(=O)(=O)c2cccc(F)c2)c2ccccc12,27.8% (inactive)
9,Nc1nc(N)c([N+](=O)[O-])c(=O)[nH]1,114% (inactive)
10,NC(=O)N/N=C/c1ccc(Br)o1,104% (inactive)
11,COc1ccc(C2CC(c3cccc(Nc4ccnc5cc(Cl)ccc45)c3)=NN2C=O)cc1 (stereo unspecified),30.9% (inactive)
12,O=Nc1ccc(O)c(=O)cc1,32.5% (inactive)
13,c1ccc(-n2nnnc2-c2cccc3ccccc23)cc1,29.5% (inactive)
14,CCCn1cnc2c1c(=O)n(CCCCC(C)=O)c(=O)n2C,103% (inactive)
15,O=C(/C=C/c1cccnc1)NCCCCC1CCCN(C(=O)c2ccccc2)C1 (stereo unspecified),73.7% (inactive)
16,CCC(C)CC(C)C(=O)c1c(O)ccn(O)c1=O (stereo unspecified),35.6% (inactive)
17,CC/C=C\C=C/C(=O)N/C=C/CC1Cc2cccc(O)c2C(=O)O1 (stereo unspecified),75.2% (inactive)
18,COC(=O)CC1=C(C)/C(=C/c2[nH]c(-c3ccc[nH]3)cc2OC)N=C1C,22.3% (inactive)
19,CCC(c1ccccc1)c1noc(CCN(CC)CC)n1 (stereo unspecified),84.6% (inactive)

row,Structure (SMILES),growth
1,CCCCCCCC/C=C/CCCCCCCC1=NC(C)(C)CN1CC(C)O (stereo unspecified),86.7% (inactive)
2,N#CCCCCCn1c2ccccc2c2c3c(c4c5ccccc5[nH]c4c21)C(=O)N(O)C3=O,16.1% (inactive)
3,COc1ccc(-c2nn(-c3ccccc3)cc2/C=C2\SC(=S)N(CCc3ccc(O)cc3)C2=O)cc1,103% (inactive)
4,C/C(=N/N=C(N)N)c1ccc(Cl)cc1,-0.709% (active)
5,COc1ccc(-c2noc(N)c2-c2cc(OC)c3c(c2)OCO3)cc1,48% (inactive)
6,COc1ccc(-c2c(-c3cc(OC)c(OC)c(OC)c3)noc2N)cc1,13.2% (inactive)
7,Cc1nn(-c2ccc(Br)cc2)c2nc3c(nc12)C(=O)C(=O)c1ccccc1-3,94.7% (inactive)
8,CCN(CC)c1ccc(C(O)C2=CC(=O)c3ccccc3C2=O)cc1 (stereo unspecified),23.6% (inactive)
9,CCCCCCCCCCCCCCCCN=C(CC(=O)O)C(=O)O,101% (inactive)
10,OC(CCC(O)(c1ccccc1)c1ccccc1)(c1ccccc1)c1ccccc1,121% (inactive)
11,Cc1cc(C)n2nc(SCC(=O)Nc3sc4c(c3C(N)=O)CCC4)nc2n1,99.6% (inactive)
12,C=Cc1nn2c(CCC(=O)c3nc4ccccc4[nH]3)nnc2s1,95.4% (inactive)
13,COc1ccc(Nc2nccc(N3CCN(c4c5ccc(Cl)cc5nc5ccc(OC)cc45)CC3)n2)cc1,90.5% (inactive)
14,NNC(=O)C1CC2c3ccccc3C1c1ccccc12 (stereo unspecified),102% (inactive)
15,COc1ccc2c(c1)C(=O)/C(=C/c1cccc(OCC(=O)c3ccccc3)c1)CC2,39.2% (inactive)
16,CN=C(NC)N/N=C(C)\C=N\NC(=NC)NC,110% (inactive)
17,O=Cc1c[nH]c2ccc(NC(=O)OCc3ccccc3)cc12,21.4% (inactive)
18,COc1ccc(-c2nnc(COc3ccc(NC(=O)Nc4cc(C(F)(F)F)cc(C(F)(F)F)c4)cc3F)o2)cc1,15.5% (inactive)

# Test system: MDA-MB-435 melanoma
# Assay: as above
# Details: 10 µM unless noted
row,Structure (SMILES),growth
1,O=c1c(O)cccn1CCCNCCCN(CCCn1cccc(O)c1=O)CCCn1cccc(O)c1=O,104% (inactive)
2,CCCCCCCCSc1ncnc2c1ncn2CO,82.6% (inactive)
3,O=C1Cc2cc(CCN3CCN(CCOCCO)CC3)c(Cl)cc2N1Cc1ccc(-c2ccccc2-c2nn[nH]n2)cc1,92.8% (inactive)
4,COc1cc(/C=C/c2nnc(-c3cc(-c4ccccc4)n[nH]3)o2)cc(OC)c1OC,102% (inactive)
5,O=C(Nc1ccncc1)C(=O)c1cn(S(=O)(=O)c2cccc(F)c2)c2ccccc12,-1.83% (active)
6,Nc1nc(N)c([N+](=O)[O-])c(=O)[nH]1,104% (inactive)
7,NC(=O)N/N=C/c1ccc(Br)o1,113% (inactive)
8,COc1ccc(C2CC(c3cccc(Nc4ccnc5cc(Cl)ccc45)c3)=NN2C=O)cc1 (stereo unspecified),-36% (active)
9,c1ccc(-n2nnnc2-c2cccc3ccccc23)cc1,-10.5% (active)
10,CCCn1cnc2c1c(=O)n(CCCCC(C)=O)c(=O)n2C,117% (inactive)
11,O=C(/C=C/c1cccnc1)NCCCCC1CCCN(C(=O)c2ccccc2)C1 (stereo unspecified),7.35% (active)
12,CC/C=C\C=C/C(=O)N/C=C/CC1Cc2cccc(O)c2C(=O)O1 (stereo unspecified),-52.1% (active)
13,CCC(c1ccccc1)c1noc(CCN(CC)CC)n1 (stereo unspecified),110% (inactive)
14,COc1ccc(-c2nn(-c3ccccc3)cc2/C=C2\SC(=S)N(CCc3ccc(O)cc3)C2=O)cc1,84.4% (inactive)
15,C/C(=N/N=C(N)N)c1ccc(Cl)cc1,71.7% (inactive)
16,COc1ccc(-c2c(-c3cc(OC)c(OC)c(OC)c3)noc2N)cc1,-6.19% (active)
17,Cc1nn(-c2ccc(Br)cc2)c2nc3c(nc12)C(=O)C(=O)c1ccccc1-3,110% (inactive)
18,OC(CCC(O)(c1ccccc1)c1ccccc1)(c1ccccc1)c1ccccc1,69.9% (inactive)
19,Cc1cc(C)n2nc(SCC(=O)Nc3sc4c(c3C(N)=O)CCC4)nc2n1,108% (inactive)
20,COc1ccc(Nc2nccc(N3CCN(c4c5ccc(Cl)cc5nc5ccc(OC)cc45)CC3)n2)cc1,55.8% (inactive)
21,NNC(=O)C1CC2c3ccccc3C1c1ccccc12 (stereo unspecified),106% (inactive)
22,COc1ccc2c(c1)C(=O)/C(=C/c1cccc(OCC(=O)c3ccccc3)c1)CC2,41.1% (inactive)
23,O=Cc1c[nH]c2ccc(NC(=O)OCc3ccccc3)cc12,115% (inactive)
24,COc1ccc(-c2nnc(COc3ccc(NC(=O)Nc4cc(C(F)(F)F)cc(C(F)(F)F)c4)cc3F)o2)cc1,7.29% (active)

# Reference: PubChem BioAssay (NCI)
